For 25 compounds, Potency results are on record in PubChem BioAssay (NCATS).

The nature of assay [1]: qHTS of pediatric cancer cell lines to identify multiple opportunities for drug repurposing: Confirmatory screen for SJ-GBM2 cells (AID 1347116). Also: nearly all actives have a fitted effect of over 60% in size. The gist of the method:
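Viability measured as metabolically active cells via CellTiter-Glo luminescence following 48 hours of compound exposure, 11-point dilutions in confirmatory testing. 500-1,000 cells/well plated 5 hours before dosing; controls were DMSO and 2.3 µM bortezomib.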

Assay [2] in a line: qHTS of pediatric cancer cell lines to identify multiple opportunities for drug repurposing: Confirmatory screen for BT-37 cells (AID 1347117). Also: nearly all actives have a fitted effect of over 55% in size. Conditions: BT-37 pediatric cancer cells, viability; activity change, negative = cytotoxic: at 45.9 µM (top of the series). The method, boiled down: (§1)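 Cells (500-1,000/well) rested 5 h, then received compounds for 48 h; metabolically active cells were measured by CellTiter-Glo luminescence. Final concentrations spanned up to 46 µM (MIPE, 11-point) or 0.59 nM-46 µM (NPC, 8-point) in primary screens, 11-point in follow-ups.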

Assay [3] in a line: qHTS of pediatric cancer cell lines to identify multiple opportunities for drug repurposing: Confirmatory screen for TC32 cells (AID 1347118).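 Also: cells exposed to compound for 48 h before the read; nearly all actives have a fitted effect of over 65% in size.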 The gist of the method: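 Luminescent ATP read-out (CellTiter-Glo) of metabolically active TC32 cells after 48 h exposure. Concentration-response curves came from 11-point (MIPE, 0.78 nM–46 µM) or 8-point (NPC, 0.59 nM–46 µM) primary titrations; follow-up used 11 points.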

Assay [4] can be described thus: qHTS of pediatric cancer cell lines to identify multiple opportunities for drug repurposing: Confirmatory screen for Rh41 cells (AID 1347123).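 Also: 48 h compound exposure; nearly all actives have a fitted effect of over 60% in size.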 The method, boiled down:
as §1

Assay [5] can be described thus: qHTS of pediatric cancer cell lines to identify multiple opportunities for drug repurposing: Confirmatory screen for RD cells (AID 1347124).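 Also: cells exposed to compound for 48 h before viability readout; nearly all actives have a fitted effect of over 65% in size.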 The method, boiled down: as §1
A short description of assay [6]: qHTS of pediatric cancer cell lines to identify multiple opportunities for drug repurposing: Confirmatory screen for MG 63 (6-TG R) cells (AID 1347119). Also: nearly all actives have a fitted effect of over 55% in size. The gist of the method:
as §1

A short description of assay [7]: qHTS of pediatric cancer cell lines to identify multiple opportunities for drug repurposing: Confirmatory screen for control Hh wild type fibroblast cells (AID 1347121). Also: nearly all actives have a fitted effect of over 70% in size. The gist of the method: as §1
Assay [8] is described as follows: qHTS of pediatric cancer cell lines to identify multiple opportunities for drug repurposing: Confirmatory screen for U-2 OS cells (AID 1347122). Also: nearly all actives have a fitted effect of over 65% in size. The gist of the method:
as §1

Molecules are shown by their SMILES. Results filed as inconclusive are left out. The source made the active and inactive calls. Calls follow the shape of the dose curve; as a rule, active = well fitted curve in the direction sought with a large enough effect; inconclusive = small, poorly fitted or top-dose-only effect, or another doubt; inactive = no such curve, though single readings can be large; an effect the other way counts as inactive or inconclusive. Starred links: 1 amine or outer side, 2 acyl side, 3 side chain; linkers in the order of their positions; H or OH if unused. Positions of bridges follow the written chain, without caps; N, C: chain ends. Non-standard residues stand in square brackets, D forms with d. Residues, ends and D or L forms follow the SMILES beside them. Chains are numbered I, II in the order given. Actinocin(9to1) = Cc1c2oc3c(C)ccc(C(=O)[*:1])c3nc-2c(C(=O)[*:2])c(N)c1=O; NMeV = CN[CH](C(=O)O)C(C)C; Sar = CNCC(=O)O
Potency is read from the fitted curve at half-maximal effect.

`COc1cccc2c1C(=O)c1c(O)c3c(c(O)c1C2=O)C[C@@](O)(C(=O)CO)C[C@@H]3O[C@H]1C[C@H](N)[C@@H](O)[C@H](C)O1`: the Potency in assay [1] was 0.737 µM (active); in assay [2], 0.117 µM (active); in assay [3], 0.131 µM (active); in assay [4], 0.293 µM (active); in assay [5], 3.29 µM (active).

For `COc1cc(C=CC(=O)CC(=O)C=Cc2ccc(O)c(OC)c2)ccc1O`, the Potency is 30.2 µM (active) in assay [2], 9.55 µM (active) in assay [3], 26.9 µM (active) in assay [6] and 17 µM (active) in assay [4].

For `COc1cc(OC)c(C=CS(=O)(=O)Cc2ccc(OC)c(NCC(=O)O)c2)c(OC)c1`, the Potency in assay [2] was 0.657 µM (active); in assay [3], 0.208 µM (active); in assay [6], 0.208 µM (active); in assay [8] it was 0.293 µM (active). In addition, the Potency entry in assay [7] was “inactive”.

Take `COc1cccc2c1C(=O)c1c(O)c3c(c(O)c1C2=O)C[C@@](O)(C(=O)CO)C[C@H]3O[C@H]1C[C@H](N)[C@H](O)[C@H](C)O1`: the Potency in assay [1] is 0.928 µM (active); in assay [2], 0.293 µM (active); in assay [3] it was 0.261 µM (active); in assay [8], 13.1 µM (active); in assay [4], 0.928 µM (active); in assay [5], 5.22 µM (active).

Take `CN(C)c1ccc(C(=O)NCCCCCCC(=O)NO)cc1`: the Potency in assay [2] was 1.65 µM (active); in assay [3], 1.65 µM (active); in assay [6] it was 1.47 µM (active); in assay [8], 1.47 µM (active); in assay [4], 1.17 µM (active); in assay [5], 2.33 µM (active).

For the compound `O=C(O)C[C@H](O)C[C@H](O)C=Cc1c(C2CC2)nc2ccccc2c1-c1ccc(F)cc1`, the Potency in assay [3] was 2.93 µM (active); in assay [8], 1.65 µM (active); in assay [4], 4.65 µM (active); in assay [5] it was 11.7 µM (active). The Potency result in assay [7] is “inactive”.

For `CC(N[C@H]1CCCC[C@H]1NC(=O)c1ccc(Cl)cc1)c1cccc2ccccc12` (some centres not stated), the Potency is 23.3 µM (active) in assay [2], 5.85 µM (active) in assay [3] and 23.3 µM (active) in assay [6].

Consider `O=C1NCCc2[nH]c(-c3ccncc3)cc21`, for which the Potency in assay [2] was 2.33 µM (active); in assay [3], 4.14 µM (active); in assay [6] it was 8.27 µM (active); in assay [8], 2.93 µM (active). Further, the Potency result in assay [7] was “inactive”.

Regarding `O=C(O)c1ccc(Nc2ncc3c(n2)-c2ccc(Cl)cc2C(c2c(F)cccc2F)=NC3)cc1`, the Potency was 1.47 µM (active) in assay [3] and 4.14 µM (active) in assay [8]. Besides, the Potency result in assay [7] was “inactive”.

As for `CC(=O)N1CCN(c2ccc(OCc3nn(C)c(C)c3-c3cccc4c(CCCOc5cccc6ccccc56)c(C(=O)O)n(Cc5cccnc5)c34)cc2)CC1`, the Potency result in assay [2], in assay [6], in assay [7], in assay [8] and in assay [5] was “inactive” each time.

As for `COc1cc(C[C@@H](CO)[C@H](CO)Cc2ccc(O)c(OC)c2)ccc1O`, the Potency entry in assay [2], in assay [6] and in assay [7] was “inactive” in each case. Further, the Potency is 9.27 µM (active) in assay [3] and 16.5 µM (active) in assay [5].

For the compound `O=C(Nc1cc2cc[nH]c2cn1)c1ccccc1`, the Potency in assay [2] was 9.27 µM (active); in assay [3], 1.85 µM (active); in assay [7], 14.7 µM (active). In assay [8], the Potency result is “inactive”.

Regarding `Cc1cnc(Nc2ccc(CN3CCOCC3)cc2)nc1Nc1cccc(S(=O)(=O)NC(C)(C)C)c1`, the Potency is 4.65 µM (active) in assay [2]; 3.29 µM (active) in assay [3]; 4.14 µM (active) in assay [6]; 4.65 µM (active) in assay [8]; 5.22 µM (active) in assay [4].

As for `CCOC(=O)N1CCN([N+]([O-])=NOc2ccc([N+](=O)[O-])cc2C#N)CC1`, the Potency is 3.29 µM (active) in assay [2] and 2.33 µM (active) in assay [3]. Moreover, in assay [7], the Potency entry is “inactive”.

With `NC(=O)Nc1cc(-c2ccc(CN3CCOCC3)cc2)sc1C(N)=O`, the Potency was 18.5 µM (active) in assay [2]; 0.414 µM (active) in assay [3]; 3.69 µM (active) in assay [6]; 11.7 µM (active) in assay [8]; 13.1 µM (active) in assay [4].

In the case of `O=C1NC(=O)C(=Cc2ccc3nccc(-c4ccncc4)c3c2)S1`, in assay [3], the Potency result is “inactive”. In addition, the Potency is 1.04 µM (active) in assay [6], 2.61 µM (active) in assay [8], 2.61 µM (active) in assay [4] and 7.37 µM (active) in assay [5].

`O=C(NC1CC1)c1cccc(-c2ccc3c(NC(=O)C4CC4)n[nH]c3c2)c1`: the results for the Potency in assay [3] and in assay [6] were 5.85 µM (active) and 11.7 µM (active), respectively. The Potency entry in assay [7] was “inactive”.

Consider `CCN(CC)CCNC(=O)c1c(C)[nH]c(C=C2C(=O)Nc3ccc(F)cc32)c1C`, for which the values for the Potency in assay [6], in assay [8] and in assay [5] were 13.5 µM (active), 24 µM (active) and 15.1 µM (active), respectively.

Turning to `COC(=O)C1C2CC3c4[nH]c5cc(OC)ccc5c4CCN3CC2CC(OC(=O)c2cc(OC)c(OC)c(OC)c2)C1OC` (configuration not stated), the Potency in assay [2] is 1.47 µM (active); in assay [8], 20.8 µM (active). Besides, in assay [7], the Potency result was “inactive”.

Take `O=C(NCc1ccccc1)[C@H](Cc1ccccc1)NC(=O)[C@@H]1O[C@@H]1C(=O)NCCc1ccc(O)cc1`: the Potency entry in assay [1], in assay [7], in assay [8] and in assay [5] was “inactive” throughout. Moreover, the Potency in assay [3] was 0.165 µM (active).

Consider `Cc1c2oc3c(C)ccc(C(=O)NC4C(=O)NC(C(C)C)C(=O)N5CCCC5C(=O)N(C)CC(=O)N(C)C(C(C)C)C(=O)OC4C)c3nc-2c(C(=O)NC2C(=O)NC(C(C)C)C(=O)N3CCCC3C(=O)N(C)CC(=O)N(C)C(C(C)C)C(=O)OC2C)c(N)c1=O` (configuration not stated) (I: TVP[Sar][NMeV] / II: TVP[Sar][NMeV]; ester I:1-I:C, II:1-II:C; linker I:N-II:N via Actinocin(9to1); configuration not given here), for which the Potency was 0.0026 µM (active) in assay [2] and 0.0165 µM (active) in assay [3]. Also, the Potency result in assay [7] is “inactive”.

For `Nc1ncn([C@@H]2O[C@H](CO)[C@@H](O)[C@@H]2O)c(=O)n1`, the Potency was 16.5 µM (active) in assay [1]; 16.5 µM (active) in assay [2]; 4.65 µM (active) in assay [3]; 8.27 µM (active) in assay [8]; 16.5 µM (active) in assay [4]; 20.8 µM (active) in assay [5].

As for `CCOc1cc2ncc(C#N)c(Nc3ccc(OCc4ccccn4)c(Cl)c3)c2cc1NC(=O)C=CCN(C)C`, the Potency in assay [1] was 4.14 µM (active); in assay [5] it was 2.33 µM (active).

`CCc1cnn2c(NCc3ccc[n+]([O-])c3)cc(N3CCCC[C@@H]3CCO)nc12`: the Potency entry in assay [7], in assay [8], in assay [4] and in assay [5] was “inactive” each time.

Turning to `CCOC(=O)C1=C(C)NC(=S)NC1c1cccc(O)c1` (configuration not stated), the values for the Potency in assay [3] and in assay [8] were 3.69 µM (active) and 20.8 µM (active), respectively. The Potency result in assay [6] and in assay [7] was “inactive” in each case.
